# Compounds with a hit are over-represented: about 10% of the library has one in this group of screens.
# FLuc inh-1 – inhibitors of firefly (Photinus pyralis) luciferase | purified P. pyralis luciferase, luminescence, biochemical | 76,000 compounds, 2.5% hits | Potency, µM (series often up to 115 µM), hits mostly inhibitors | AID 1347043 | P08659; also: % is scaled to controls: 0 for no effect and ±100 for the full control effect; nearly all actives have a fitted effect of over 65% in size
#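 FLuc 10nM, D-luciferin 10uM, ATP 10uM, Mg acetate 10mM, Tris acetate pH 7.5, Tween/BSA; cpd qHTS; enzyme added last; CCD luminescence.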
# GPT2 inh – inhibitors of human GPT2 alanine aminotransferase. Q8TD30. Recombinant GPT2, coupled pyruvate oxidase/HRP Amplex Red fluorescence. Potency, µM (titrated, usually from 57.7 µM), for the others: top-dose activity change, negative = inhibition, hits mostly inhibitors. 100,000 compounds, 0.25% hits. AID 1671188; also: % is scaled to controls: 0 for no effect and ±100 for the full control effect; nearly all actives have a fitted effect of over 60% in size
#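 Fluorescence read-out: pyruvate from GPT2 turnover coupled to pyruvate oxidase, HRP and Amplex Red (0.2mM ThPP, 0.2U/mL PO and HRP, 50uM Amplex final). Substrates 250uM a-KG, 2mM L-alanine; enzyme 10ng/uL; 30 min RT.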
# hNpr1 antagonist – antagonists of human natriuretic peptide receptor Npr1; P16066; HEK293 hNpr1 GloSensor cGMP, ANP-stimulated luminescence; Potency, µM (top dose mostly 46.3 µM), for the others: at the highest dose activity change, negative = inhibition, actives largely listed as inhibitors; 76,000 compounds, 1.6% hits; AID 1347048; calls by dose curve; also: % is scaled to controls: 0 for no effect and ±100 for the full control effect; nearly all actives have a fitted effect of over 60% in size
#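 HEK293 cells stably expressing human Npr1 and cGMP GloSensor pGS-40F, loaded 2 h with 2% GloSensor reagent, given compound 30 min at room temperature. Luminescence read before and 20 min after 0.1 nM hNppA.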
# HEK293 tox – cytotoxic compounds in HEK 293 cells; HEK 293 viability, ATP luminescence (CellTiter-Glo), 48-72 h; Potency, µM (highest dose often 115 µM), without a hit: at the top dose activity change, negative = cytotoxicity, most hits filed as inhibitors; 94,000 compounds, 6.6% hits; also: % is scaled to controls: 0 for no effect and ±100 for the full control effect; nearly all actives have a fitted effect of over 60% in size
#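 CellTiter-Glo luminescence (cellular ATP) was read after 48 or 72 hr of compound exposure at 37 degree Celsius. Cells were HEK 293 plated at 250 cells/well.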
# NIH3T3 tox – kills NIH 3T3 cells; 94,000 compounds, 4.3% hits; Potency, µM (series often up to 96.7 µM), for inactives: top-dose activity change, negative = cytotoxicity, most hits filed as inhibitors; NIH 3T3 viability, CellTiter-Glo ATP luminescence, 48-72 h; AID 1345082; also: % is scaled to controls: 0 for no effect and ±100 for the full control effect; nearly all actives have a fitted effect of over 55% in size
#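 Viability of NIH 3T3 cells after 48 or 72 hr compound treatment at 37 °C was assessed by CellTiter-Glo, with luminescence imaged following a 10 min room-temperature step.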
# FLuc SDR -ATP – stabilizes firefly luciferase without ATP; 1,300 compounds, 7.8% hits; shares compounds with FLuc inh-1; Potency, µM (doses to about 32.7 µM), without a hit: at the top dose activation (signal gain), actives largely listed as activators; Purified FLuc-C-HiBiT, Nano-Glo HiBiT luminescence, no ATP; AID 1963318; also: nearly all actives have a fitted effect of over 55% in size
# FLuc SDR ATP – binders stabilizing firefly luciferase, plus ATP; shares compounds with FLuc inh-1; 1,300 compounds, 8.7% hits; purified FLuc-C-HiBiT + ATP, HiBiT complementation luminescence; Potency, µM (doses to about 32.7 µM), for inactives: at the top dose activation (gain of signal), hits mostly activators; AID 1963319;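 also: signal reports ligand binding via conformational change of the enzyme rather than luciferase catalysis; % of control where 0% means no effect; nearly all actives have a fitted effect of over 55% in size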
# FLuc inh-2 – inhibitors of firefly luciferase enzymatic activity; shares compounds with FLuc inh-1; purified FLuc-C-HiBiT enzyme, luciferin luminescence; Potency, µM (series often up to 32.7 µM), without a hit: at the highest dose activity change, negative = inhibition, usual class: inhibitors; 1,300 compounds, 42% hits; AID 1963320; also: % is scaled to controls: 0 for no effect and ±100 for the full control effect; nearly all actives have a fitted effect of over 70% in size
# NPR1 antag cnf – confirmation of human Npr1 natriuretic peptide receptor antagonists. shares compounds with hNpr1 antagonist. HEK293 hNpr1 cGMP GloSensor luminescence, ANP-stimulated. Potency, µM (series often up to 57.6 µM), inactives show at the highest dose activity change, negative = inhibition, most hits filed as inhibitors. 1,400 compounds, 76% hits; calls by dose curve; also: nearly all actives have a fitted effect of over 70% in size
# NPR2 antag – antagonizes human Npr2, subtype selectivity check; shares compounds with hNpr1 antagonist; HEK293 hNpr2 GloSensor cGMP luminescence, CNP-stimulated; Potency, µM (titrated, usually from 57.6 µM), for the others: top-dose activity change, negative = inhibition, most hits filed as inhibitors; 1,400 compounds, 67% hits; calls by dose curve; also: nearly all actives have a fitted effect of over 70% in size
# FLuc inh counter – inhibits firefly luciferase, false Npr1 antagonist flag | shares compounds with hNpr1 antagonist | purified FLuc enzyme, luminescence, Km substrate | Potency, µM (doses to about 57.6 µM), inactives show top-dose activity change, negative = inhibition, usual class: inhibitors | 1,400 compounds, 0.7% hits | AID 1347047; also: 0% is about no effect
# GloSensor ctrl – reduces cGMP signal in GloSensor control cells; shares compounds with hNpr1 antagonist; HEK293 GloSensor cGMP, SNP-stimulated, luminescence; Potency, µM (series often up to 57.6 µM), for inactives: at the highest dose activity change, negative = inhibition, hits mostly inhibitors; 1,400 compounds, 69% hits; calls by dose curve; also: % is scaled to controls: 0 for no effect and ±100 for the full control effect; nearly all actives have a fitted effect of over 70% in size
# Active calls of the source: *; i = inactive; ? = inconclusive; / = no result shown; [ ] = remark or other dose. Unless noted, calls follow the shape of the dose curve; as a rule, active = well fitted curve in the direction sought with a large enough effect; inconclusive = small, poorly fitted or top-dose-only effect, or another doubt; inactive = no such curve, though single readings can be large; an effect the other way counts as inactive or inconclusive. Potency is read from the fitted curve at half-maximal effect.
SMILES,FLuc inh-1,GPT2 inh,hNpr1 antagonist,HEK293 tox,NIH3T3 tox,NPR1 antag cnf,NPR2 antag,FLuc inh counter,GloSensor ctrl,others
CN1Cc2ccccc2-n2ccnc2C12CCN(C(=O)NCCc1ccccc1)CC2,i,i,-13%,-7%,-5%,/,/,/,/,
Cc1cc(-c2cc3c(cn2)CN(CC(C)C)CCN3)ccn1,4.5µM*,-3%[88.5 µM],1%[70.6 µM],?,?,/,/,/,/,FLuc SDR -ATP=?;FLuc SDR ATP=17%[49.3 µM];FLuc inh-2=16µM*
COc1cc2c(cc1Oc1ccccc1)NC(=O)C21CCN(C(=O)c2cnccn2)CC1,i,-3%[88.5 µM],0%[70.6 µM],?,-9%[138 µM],/,/,/,/,
COc1ccc(-c2cc([C@H]3CN4CC[C@H]3C[C@@H]4CNS(=O)(=O)c3cc(OC)ccc3OC)n(C)n2)cc1,i,-15%,-4%,-8%,-26%,/,/,/,/,
O=C1Nc2ccccc2C12CCN(Cc1ccc(C(F)(F)F)cc1)CC2,/,-13%,/,?,?,24µM*,24µM*,-1%,24µM*,
O=C(CC1CCCC1)N1[C@H]2CC[C@@H]1c1cnc(-c3ccccc3)nc1C2,i,-1%,5.6µM*,?,-27%,11µM*,12µM*,2%,11µM*,
Cn1cccc1C(=O)N1[C@H]2CC[C@@H]1c1cnc(-c3ccc(F)cc3)nc1C2,i,i,10µM*,16µM*,?,12µM*,15µM*,2%,14µM*,
CC(C)C(=O)N1[C@H]2CC[C@@H]1c1cnc(-c3ccc(F)cc3)nc1C2,i,-3%,22µM*,?,-28%,19µM*,22µM*,1%,19µM*,
COc1cc2c(cc1Oc1ccccc1)NC(=O)C21CCN(c2cnccn2)CC1,i,-2%[88.5 µM],-21%[70.6 µM],?,?,?,?,3%[86.2 µM],?,
COc1ccc(CNC(=O)N2[C@H]3CC[C@@H]2c2cnc(-c4ccccc4)nc2C3)cc1,i,-17%,13µM*,?,-43%,19µM*,19µM*,2%,14µM*,
COc1ccc(CC(=O)N2CCC3(CC2)c2nccn2-c2ccccc2CN3C)cc1,i,-7%,?,-7%,?,?,?,1%,0%,
COc1ccc(NC(=O)NC[C@H]2C[C@@H]3CCN2C[C@@H]3c2cc(-c3ccc(OC)c(OC)c3)nn2C)cc1,i,-4%,8%,?,?,/,/,/,/,
CCOC(=O)[C@H]1CN(C(=O)NCc2ccccc2)[C@]2(C)C(=O)N(CC3CC3)c3ccccc3[C@H]12,/,-12%[27.3 µM],/,?,?,/,/,/,/,
O=C1Nc2ccccc2C12CCN(Cc1ccc(F)cc1)CC2,/,i,/,?,-7%,/,/,/,/,
C=C1[C@@H](C)[C@H]2[C@H](Cc3ccccc3)NC(=O)[C@]23OC(=O)/C=C/C(=O)CCC[C@@H](C)C/C=C/[C@H]3[C@@H]1O,/,i,/,/,/,/,/,/,/,
Cc1ccsc1C(=O)N1[C@H]2CC[C@@H]1c1cnc(-c3ccc(F)cc3)nc1C2,i,i,5.6µM*,?,?,7.7µM*,7.7µM*,1%,6.1µM*,
CCOC(=O)c1ccnc2cc(C(OCCN3CCCCC3)c3ccccc3Cl)sc12 (stereo not given),/,-10%,/,/,/,/,/,/,/,
CCn1nccc1C(=O)N1[C@H]2CC[C@@H]1c1cnc(-c3ccc(F)cc3)nc1C2,i,i,6.3µM*,?,?,11µM*,12µM*,2%,11µM*,
COc1cccc(Nc2cc3c(cn2)CN(C)CCN3)c1,4.5µM*,3%[88.5 µM],-18%[70.6 µM],?,?,/,/,/,/,FLuc SDR -ATP=20%[65.7 µM];FLuc SDR ATP=15%[65.7 µM];FLuc inh-2=23µM*
O=C(C1CCC1)N1[C@H]2CC[C@@H]1c1cnc(-c3ccc(F)cc3)nc1C2,i,i,18µM*,?,-43%,19µM*,19µM*,1%,15µM*,
COc1cc2c(cc1OCc1ccccc1)NC(=O)C21CCN(c2ccccn2)CC1,i,i,?,?,-21%[138 µM],?,?,-3%[86.2 µM],?,
CC(=O)c1ccc(NC(=O)NC[C@H]2C[C@@H]3CCN2C[C@@H]3CN2CCC(Cc3ccccc3)CC2)cc1,i,-1%,7%,?,?,/,/,/,/,
CC(C)NC(=O)NC[C@H]1C[C@@H]2CCN1C[C@@H]2CN1CCN(c2ccccc2)CC1,i,i,0%[70.6 µM],-17%[172 µM],-23%[174 µM],/,/,/,/,
COCCn1c(C)cc(C(=O)N2[C@H]3CC[C@@H]2c2cnc(-c4ccc(F)cc4)nc2C3)c1C,i,-10%,11µM*,25µM*,?,12µM*,15µM*,1%,14µM*,
CCN(CC)C[C@H]1CN2CC[C@H]1C[C@@H]2CNS(=O)(=O)c1ccccc1,i,1%[88.5 µM],1%[70.6 µM],-15%[172 µM],-23%[138 µM],/,/,/,/,
CC[C@H]1CN2CC[C@H]1C[C@@H]2CN(Cc1cccs1)Cc1cccs1,i,-4%[88.5 µM],?,45µM*,45µM*,?,?,3%[86.2 µM],4%[86.2 µM],
Cc1nc(-c2cccs2)cc([C@H]2CN3CC[C@H]2C[C@@H]3CNC(=O)c2ccccc2)n1,i,i,-16%[70.6 µM],?,?,/,/,/,/,
